Shown are actives, neighbours in structure and some others; about 6.2% of the full set was active somewhere.
HT1080 IDH1KD tx: kills HT-1080 cells with IDH1 knockdown; HT-1080 IDH1 knockdown viability, ATP luminescence, 48 h; Potency, µM (doses to about 46.1 µM), inactives show top-dose activity, negative = toxicity, usual class: cytotoxic; 360,000 tested, 2% active; AID 686971;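 further: 0% = DMSO wells and -100% = cell-free medium wells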
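Cytotoxicity counter-line: IDH1KD HT-1080, 48 h, CellTiter-Glo. Curves classed by r2, magnitude and activity.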
HT1080NT lethal: kills 2HG-producing HT-1080-NT fibrosarcoma cells. AID 686970. 360,000 tested, 1.6% active. Potency, µM (series often up to 46.1 µM), without a hit: top-dose activity, negative = less viability, actives largely listed as cytotoxic. HT-1080-NT fibrosarcoma viability, CellTiter-Glo ATP luminescence, 48 h;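 further: NT is the 2HG producing partner of a matched IDH1 knockdown line; 0% = DMSO-treated cells and -100% = media-only wells without cells; nearly all actives have a fitted effect of over 55% in size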
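HT-1080-NT; 750 cells/well; 5% FBS RPMI; 48 h compound, 37 degrees C; CellTiter-Glo luminescence; curve fitting and curve-class assignment.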
S2 tox: reduces viability in counter-screen for ATXN expression inhibitors. 400,000 tested, 0.49% active. Potency, µM (titrated, usually from 56.7 µM), actives largely listed as cytotoxic. S2 cells (HEK-293 line with an ATXN2-luciferase reporter) viability, CellTiter-Fluor protease fluorescence, 24 h; further: nearly all actives have a fitted effect of over 40% in size
KB-V1 MDR tox: KB-V1 MDR subline cytotoxicity. Potency, µM (series often up to 46.1 µM), actives largely listed as cytotoxic. 400,000 tested, 3.4% active. AID 1347076. KB-V1 MDR cells viability, CellTiter-Glo, 72 h; further: on the % scale 0 is the no-effect control and ±100 the full control effect; nearly all actives have a fitted effect of over 60% in size
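Cytotoxicity via CellTiter-Glo luminescence after 72 h compound exposure at 37 degrees C. Cells: drug-selected KB-V1 line, DMEM phenol-red free plus 10% FBS. Compounds tested at multiple concentrations; normalized data fitted to concentration-effect curves.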
KB-3-1 tox: kills parental KB-3-1 adenocarcinoma cells; KB-3-1 viability, CellTiter-Glo ATP luminescence, 72 h; Potency, µM (doses to about 46.1 µM), most hits filed as cytotoxic; 400,000 tested, 1.4% active; further: on the % scale 0 is the no-effect control and ±100 the full control effect; nearly all actives have a fitted effect of over 60% in size
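Here the drug-naive KB-3-1 line serves as comparator for MDR sub-line selectivity; cells received compound titrations, 72 h at 37 °C, then CellTiter-Glo readout.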
ATXN2 expr inh: ATXN2 expression inhibition; 360,000 tested, 0.72% active; Potency, µM (titrated, usually from 57 µM), inactives show top-dose activity change, negative = inhibition, hits mostly inhibitors; HEK-293 ATXN2-luciferase reporter, luminescence, 24 h; further: on the % scale 0 is the no-effect control and ±100 the full control effect; nearly all actives have a fitted effect of over 55% in size
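ATXN2-luciferase reporter cells (luciferase flanked by upstream and downstream ATXN2 gene portions) were treated 24 h at 37 °C with compounds at up to 57 uM. SteadyGlo luminescence gave expression; GF-AFC fluorescence gave viability.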
Numbers without * were called inactive; i = inactive; ? = inconclusive; . = no result given; [ ] = dose if it differs, or a comment. The call rests on the fitted dose curve; in most records, active means well fitted curve in the direction sought with a large enough effect; inconclusive means small, poorly fitted or top-dose-only effect, or another doubt; inactive means no such curve, though single readings can be large; an effect the other way counts as inactive or inconclusive. Potency means the concentration at half of the fitted maximal effect.

SMILES	HT1080 IDH1KD tx	HT1080NT lethal	S2 tox	KB-V1 MDR tox	KB-3-1 tox	ATXN2 expr inh
Cc1nnc(N2CCN(C(=O)NC(C)C)CC2)c2nn(-c3ccccc3)c(C)c12	.	.	i	i	i	-10%
CC(C)(C)OC(=O)NCCCCCNC(=O)c1[nH]cnc1C(=O)N[C@@H](CCCCNC(=O)OC(C)(C)C)C(=O)OC(C)(C)C	-24%	?	?	?	i	?
Cc1nc2ccccn2c1C(=O)/C=C/c1ccc(F)cc1	-1%	-25%	i	16µM*	16µM*	29%
CCCCCn1c(CN2CCN(C(=O)OCC)CC2)nc2c1c(=O)n(C)c(=O)n2C	4%	1%	i	i	i	-6%
CCCCOc1ccc(C2c3c(oc4ccccc4c3=O)C(=O)N2c2nc(C)c(C(=O)OCC)s2)cc1OC (stereo not given)	.	.	i	i	?	4%
Cc1ccc(Nc2nc(Nc3ccc(Cl)cc3)nc(N3CCOCC3)n2)cc1	.	.	.	i	i	.
COc1ccc(NC(=O)C(=O)NCCc2ccc(OC)c(OC)c2)c(OC)c1	.	.	i	i	i	-25%
COc1cc(NC(=O)c2cccnc2Sc2ccc(Cl)cc2)cc(OC)c1OC	-11%	-12%	i	5.2µM*	i	-12%
CN(Cc1ccc(F)cc1)S(=O)(=O)c1nnc(NC(=O)c2ccccc2Cl)s1	.	.	.	i	i	.
CC(=O)Nc1ccc(N2CCOCC2)c(S(=O)(=O)Nc2ccccc2Cl)c1	1%	0%	?	i	i	.
c1ccc(-c2cn3nc(-c4ccccc4)c(-c4ccccc4)nc3n2)cc1	9%	14%	.	13µM*	i	7%
Cn1c(SCc2ccc(Br)cc2)nc2c(c1=O)SCC2	-7%	-1%	i	21µM*	21µM*	-19%
COc1ccc(-c2ccnc(SCC(=O)c3ccc(Cl)cc3)n2)cc1	8%	2%	i	?	i	14%
CCCCNS(=O)(=O)c1ccc(NC(=O)c2c(-c3ccccc3Cl)noc2C)cc1	?	?	i	21µM*	i	4%
CCCCCc1cc(=O)oc2c(C(CCN(CC)CC)c3ccc(OC)cc3)c(OC)cc(OC)c12 (stereo not given)	-21%	?	32µM*	?	?	?
CCC(Sc1nncn2c1cc1occc12)C(=O)Nc1ccc(C)c(Cl)c1 (stereo not given)	.	.	.	i	i	.
Cc1cc(NC(=O)CCN2CCN(C/C=C/c3ccccc3)CC2)ccc1Br	23µM*	21µM*	i	?	?	-22%
CCc1sc(C(=O)Nc2ccc(OC)c(S(=O)(=O)N3CCOCC3)c2)cc1C	-11%	-1%[9.24 µM]	i	i	i	-35%
Cc1ccc2[nH]c(CSc3nnc(NC(=O)COc4ccccc4Cl)s3)cc(=O)c2c1	.	.	i	i	i	4%
CCCSS/C(CCO)=C(\C)N(C=O)Cc1cnc(C)nc1N	.	.	i	.	.	?
CCn1c(COc2ccc(=O)n(-c3ccccc3)n2)nnc1SCc1ccc(OC)cc1	1%	4%	i	18µM*	i	10%
CN(NS(=O)(=O)c1ccc(Br)cc1)c1nc(C(F)(F)F)nc2ccccc12	18µM*	?	i	?	?	?
Fc1ccc(CCNc2ncnc3nc[nH]c23)cc1	.	.	.	i	i	.
O=C(C[n+]1cccc(Br)c1)c1ccc2c(c1)CCCC2	.	.	.	i	?	.
Cc1ccc(-n2c(=O)c3c(c4cc(C)ccc4n3C)n(CC(=O)c3ccc(Cl)cc3)c2=O)cc1	.	.	i	i	i	-2%
SMILES	HT1080 IDH1KD tx	HT1080NT lethal	S2 tox	KB-V1 MDR tox	KB-3-1 tox	ATXN2 expr inh
O=C(CS)Nc1ccc2ccccc2c1	21µM*	21µM*	i	i	i	-19%
C/C(=N\OCC(=O)NCC(F)(F)F)c1cc2ccccc2o1	14%	21%	i	i	i	67%
CCN(CC)S(=O)(=O)c1ccc(-c2nnc(SCC(=O)c3ccc(OC)cc3)o2)cc1	0%	-2%	i	i	i	-12%
N#C/C(=C\c1c(N(Cc2ccccc2)Cc2ccccc2)nc2ccccn2c1=O)C(N)=O	0%	0%	?	?	i	0%
C/C(=N\NC(=O)c1cccc(S(=O)(=O)Nc2ccc(C)cc2C)c1)c1ccncc1	-1%	-1%	i	i	i	13%
CC(=O)Nc1ccc(NC(=O)Cc2ccc(-c3ccccc3)cc2)cc1	0%	9%	i	i	i	.
CCc1ccc(S(=O)(=O)/N=C2\C=C(Nc3cccc(C(=O)O)c3)C(=O)c3ccccc32)cc1	7.3µM*	8.2µM*	25µM*	i	i	32µM*
Cc1cccc(C)c1Nc1nnc(SCc2nc3ccccc3s2)s1	-2%	-2%	i	16µM*	i	60%
CS(=O)(=O)Nc1cccc(NC(=O)C2Cc3c(-c4ccccc4)ccnc3O2)c1 (stereo not given)	?	2.3µM*	i	i	16µM*	0%
COc1ccc(CNCCC(c2ccccc2)c2ccc(OC(C)C)cc2)cc1OC (stereo not given)	18µM*	21µM*	i	?	?	-24%
Cc1ccc2nc(N3C(=O)C(O)=C(C(=O)c4cc5ccccc5o4)C3c3cccs3)sc2c1 (stereo not given)	-16%	-1%	i	i	i	38%
CCCC(=O)Nc1nc2ccc(S(=O)(=O)N3CCCCC3)cc2s1	4.1µM*	?	?	?	13µM*	-16%
CCN(CC)c1ccc(/C=N/NC(=O)c2ccco2)cc1	2.6µM*	?	?	i	3.7µM*	0%
Cc1ccc2nc(CN3CCN(C(=O)Nc4ccc(C)c(F)c4)CC3)oc2c1	.	.	i	i	i	0%
Cc1ccc(S(=O)(=O)Nc2cccc(-c3ccc4nncn4n3)c2)cc1	3.3µM*	4.6µM*	i	16µM*	3.7µM*	-16%
O=C(COc1ccccc1C(=O)Nc1ccccc1)Nc1ccccc1Cl	-1%	-20%	.	.	.	.
O=C(CCn1c(=O)oc2ccccc21)N1CCN(c2ccccc2F)CC1	6%	9%	i	23µM*	i	6%
CNC(=O)COC(=O)c1ccccc1C(=O)c1ccc(Cl)c([N+](=O)[O-])c1	23µM*	12µM*	10µM*	?	i	.
COc1cc2c(Oc3ccc(NC(=O)C4(C(=O)Nc5ccc(F)cc5)CC4)cc3F)ccnc2cc1OCCCN1CCOCC1	.	.	.	.	.	27µM*

Bioassay records deposited in PubChem BioAssay by National Center for Advancing Translational Sciences (NCATS).
